Test results: PubChem BioAssay (NCATS)
A number with no mark means an inactive call. No rule for the calls is given here.

The molecules below were run on HIV-1 nucleocapsid protein NCp7 (binding to TG oligonucleotide) (assay: HIV Nucleocapsid (AID 346;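 also: potency is for inhibitors that block NC binding and lower polarization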)). Conditions: HIV-1 NC / fluorescein-TGTGTGTG probe, fluorescence polarization.
How it was run: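 NCp7 100 nM + fluorescein TG4xF 10 nM; Hepes pH 7.5/250mM NaCl/1uM ZnCl2/0.004% PEG 20000; 1 hr RT; FP, 45 s exposure; oligo-only wells as negative control.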
Potency is read from the fitted curve at half-maximal effect.

| Compound | Potency [µM] |
| --- | --- |
| COc1ccccc1CN1CC[C@@]2(CCCN(C(=O)c3cnccn3)C2)C1 | > 20 |
| COc1ccc(-c2nc3cnc(Nc4cccc(OC)c4)nc3n(C)c2=O)cc1 | > 20 |
| N#Cc1cccc(NC(=O)N2CC3(CCN(C(=O)c4ccco4)CC3)C2)c1 | > 20 |
| CN(C)c1ncc2nc(-c3cn(C)c4ccccc34)c(=O)n(C[C@H]3CCCO3)c2n1 | > 20 |
| CN(C)c1ncc2nc(-c3ccc(F)cc3)c(=O)n(Cc3ccc(F)cc3)c2n1 | > 20 |
| COc1ccc(C(=O)N2CCC3(CCCN(c4ccncc4)C3)CC2)cc1 | > 20 |
| O=c1c(CCc2ccccc2)nc2cnc(Oc3ccccc3)nc2n1C1CC1 | > 20 |
| COCCn1c(=O)c(CCc2ccccc2)nc2cnc(N3CCN(C)CC3)nc21 | > 20 |
| COc1cccc(-c2cncnc2NCCN2CCOCC2)c1 | > 20 |
| Cc1nc2cnc(Oc3ccccc3)nc2n(-c2ccccc2)c1=O | > 20 |
| CS(=O)(=O)Nc1cccc(-c2nc(N3CCNCC3)c3ccccc3n2)c1 | > 20 |
| COc1ncc2nc(-c3cccs3)c(=O)n(Cc3ccc(F)cc3)c2n1 | > 20 |
| COCC(=O)N1CCC2(CC1)CN(c1ccncc1)C2 | > 20 |
| COc1ccc(CNc2ncncc2-c2ccc(N(C)C)cc2)c(OC)c1 | > 20 |
| O=C(Nc1cccc(F)c1)N1CCC2(CC1)CCN(S(=O)(=O)c1ccccc1)CC2 | > 20 |
| COCCNc1ncnc2ccc(-c3cccc(NS(C)(=O)=O)c3)cc12 | > 20 |
| O=C(Nc1ccccc1)N1CCC2(CC1)CCN(S(=O)(=O)c1ccccc1)CC2 | > 20 |
| Cc1ccccc1-c1cc(Nc2ccc(F)cc2)ncn1 | > 20 |
| Cc1noc(C)c1-c1ccc2ncnc(NC3CCNCC3)c2c1 | > 20 |
| COc1ccc(C(=O)N2CCC3(CCCN(C(=O)Nc4cccc(F)c4)C3)CC2)cc1 | > 20 |

| Compound | Potency [µM] |
| --- | --- |
| CN1CCN(c2cc(-c3ccccc3C(F)(F)F)ncn2)CC1 | > 20 |
| Cn1cccc1C(=O)N1CCC2(CCCN(Cc3ccccc3)C2)CC1 | > 20 |
| O=c1c(-c2cccs2)nc2cncnc2n1Cc1ccc(F)cc1 | > 20 |
| Cn1cccc1C(=O)N1CCC2(CCCN(c3ccccn3)C2)CC1 | > 20 |
| COc1cccc(Cn2c(=O)c(C)nc3cnc(N4CCN(C)CC4)nc32)c1 | > 20 |
| c1cncc(CNc2nc(-c3cccnc3)nc3ccccc23)c1 | > 20 |
| O=C(c1cc(C(F)(F)F)cc(C(F)(F)F)c1)N1CCC2(CCN(Cc3ccccc3)CC2)CC1 | > 20 |
| O=c1c(-c2cc(F)cc(F)c2)nc2cnc(N3CCOCC3)nc2n1Cc1ccc(F)cc1 | > 20 |
| COc1ccccc1CN1CCCC2(CCN(S(C)(=O)=O)CC2)C1 | > 20 |
| Cc1noc(C)c1C(=O)N1CCC2(CCCN(Cc3ccccc3)C2)CC1 | > 20 |
| c1ccc(CNc2ccnc(-c3ccc4c(c3)OCO4)n2)cc1 | > 20 |
| N#Cc1cccc(NC(=O)N2CCCC3(CCN(C(=O)c4cccc(F)c4)CC3)C2)c1 | > 20 |
| Cn1c(=O)c(-c2cc(F)cc(F)c2)nc2cnc(N3CCNCC3)nc21 | > 20 |
| CN(C)c1ncc2nc(-c3cccc(C#N)c3)c(=O)n(C[C@H]3CCCO3)c2n1 | > 20 |
| COc1ncc2nc(-c3cc(F)cc(F)c3)c(=O)n(CCC#N)c2n1 | > 20 |
| c1cncc(CNc2nc(-c3ccc4c(c3)OCO4)nc3ccccc23)c1 | > 20 |
| CN(Cc1ccco1)c1cc(-c2ccc3c(c2)OCO3)ncn1 | > 20 |
| Cc1noc(C)c1-c1nccc(N2CCNCC2)n1 | > 20 |
| COc1ccc(NC(=O)N2CC3(CCN(S(C)(=O)=O)CC3)C2)cc1 | > 20 |
| Cc1nc2cnc(N3CCN(C)CC3)nc2n(C2CC2)c1=O | > 20 |
